# Results from PubChem BioAssay AID1671193 (National Center for Advancing Translational Sciences (NCATS), 2021).
# About 180 (0.12%) of roughly 150,000 compounds were called active. Inconclusive results (about 6%) are left out. Only a selection was taken, and actives are over-represented in it overall. A number with no mark means an inactive call. Calls come from the whole dose curve; as a rule, active = well fitted cell-killing curve with a large enough effect; inconclusive = small, poorly fitted or top-dose-only effect, or effect the other way; inactive = flat fitted curve, though single readings scatter.
# Test: GF-AFC viability counterscreen for inhibitors of alpha-synuclein gene (SNCA) expression; note: nearly all actives have a fitted effect of over 30% in size
# Details: HEK-293-SNCA-luc viability, GF-AFC fluorescence, 24 h; series mostly up to 57.1 µM; activity change, negative = cytotoxicity: at the top concentration
# Source text: Assay Submitter (PI): Daniel R. Scoles Ph.D.
# Department of Neurology, University of Utah, Salt Lake City, Utah
# Accumulation of alpha-synuclein is a main underlying pathological feature of Parkinson's disease (PD) and alpha-synucleinopathies, for which lowering expression of the alpha-synuclein gene (SNCA) is a potential therapeutic avenue. Using a cell-based luciferase reporter of SNCA expression we performed a quantitative high throughput screen (qHTS) of 155,885 compounds in dose response. The screening assay was generated using genome editing to insert the luciferase gene downstream and in frame of the SNCA gene in HEK-293 cells (1). A viability counterscreen using GF-AFC was used to eliminate cytotoxic and false positive compounds. After in silico analysis (clustering, removal of frequent hitter nuisance chemotypes), inhibitor compounds from the primary screen were selected for follow up and re-tested at 11-doses in the SNCA-luc cells (luciferase and GF-AFC confirmation), and in CMV-luc expressing cell line to flag general transcriptional repressors.
# Described herein are the results of the GF-AFC viability counterscreen for SNCA inhibitors; inactivity (no decrease in fluorescence signal, not cytotoxic) is the desired output for this assay.
# 1. Dansithong, W., Paul, S., Scoles, D. R., Pulst, S. M., and Huynh, D. P. (2015) Generation of SNCA Cell Models Using Zinc Finger Nuclease (ZFN) Technology for Efficient High-Throughput Drug Screening. PLoS ONE 10, e0136930.
# SEQUENCE No. (e.g., 1, 2, 3, etc.); […] (e.g., Cells, Incubation, Reagent, etc.); VALUE; DESCRIPTION
# 1; Cells; 4 uL; Dispense 1500 HEK-293-SNCA-luc cells/well into Greiner 1536-well white / solid bottom tissue culture treated plate. The plate was covered with metal lids with gas-exchange holes.
# 2; Incubate; 24 hours; Incubate at 37C, 5% CO2, 95% RH.
# 3; Compounds; 23 nL; Compounds and controls were transferred via a Kalypsys Pin Tool (Wako USA) equipped with a 1536-slotted pin array. The plate was covered with metal lids with gas-exchange holes.
# 4; Incubate; 24 hours; Incubate at 37C, 5% CO2, 95% RH.
# 5; Dispense; 1 uL; Dispense Gly-Phe-7-amino-4-trifluoromethylcoumarin (GF-AFC, prepared at 125 uM in PBS) was added. The plate was covered with metal lids with gas-exchange holes.
# 6; Incubate; 30 min; Incubate at 37C, 5% CO2.
# 7; Detector; Fluorescence; Measure fluorescence with ViewLux microplate reader (PerkinElmer) equipped with 405/10 excitation and 540/25 emission filters.
# 8; Dispense; 3 uL; Dispense ONE-Glo ([…]) lucifase detection reagent was added to each well. Plates were covered with metal lids with gas-exchange holes.
# 9; Incubate; 15 min; Incubate at room temperature.
# 10; Detector; Luminescence; Measure luminescence with ViewLux microplate reader (PerkinElmer) equipped with clear filters.
# NOTES (numbers refer to sequence above)
# 1; HEK-293-SNCA-luc were cultured and suspended in phenol-red free DMEM (4.5 g/L glucose, 25 mM HEPES, cat #21063 (Thermo)).
# 3; Compounds were added to the assay plate in an 11-point intra plate dose response, 1:3 titration in DMSO with a final concentration range of […]. Vehicle-only plates, with DMSO being pin-transferred to every well, were inserted at the beginning of screening runs to confirm expected assay performance. Activity was normalized to wells containing medium only (-100% activity, full inhibition) and SNCA-luc cells treated with DMSO vehicle control (0% activity), contained on the same plate as test samples.
# 10; Signals were analyzed, and dose-response curves were fit using the Hill equation. Compounds in curve classes -1.1, -1.2, -2.1, -2.2 in the SNCA-luc assay were considered active. Compounds were eliminated from further consideration if also active (curve class -1.1, -1.2, -1.3, -1.4, -2.1, -2.2, -2.3, -2.4) in the GF-AFC cytotoxicity assay.
# Potency is the fitted concentration of half-maximal effect.
SMILES,"activity change, negative = cytotoxicity",Potency
CN(C)C[C@@H]1CN(S(C)(=O)=O)C[C@H]1NC(=O)c1nn(C)c2ccccc12,-3.91%,
CCOC(=O)C1CCN(C(=O)C2CCc3nnc(CN[S+](C)(=O)[O-])n32)CC1 (stereo unspecified),-2.85%,
O=C(NC1CCN(c2nc3ncccc3o2)CC1)c1ccc(Cl)nc1,-25.4%,
CCOc1ccc(NC(=O)CN(Cc2ccccc2)S(=O)(=O)c2ccc(Cl)cc2)cc1,4.16%,
C[C@@H](c1ccccc1)N(C)C(=O)c1cc(COc2cccc(F)c2)[nH]n1,-5.67%,
CSCC(=O)N1CCC2(CC1)CC(c1ccccc1)CN(C)C2 (stereo unspecified),0.187%,
Cc1cc(NC(=O)c2ccc3c(c2)N(C)C2CCCCCN2C3=O)ccc1F (stereo unspecified),-3.22% [at 12.5 µM],
CCCCS(=O)(=O)c1oc(-c2cccs2)nc1S(=O)(=O)c1ccccc1,,12.6 µM (active)
Cc1ccc(CN2CCCN(Cc3ccncc3)C(c3ccccc3)CC(=O)NCC2)s1 (stereo unspecified),1.35%,
COc1ccccc1Nc1ccnc(N2CCC(C(=O)NCc3cccc(Cl)c3)CC2)n1,-6.27%,
CCCN(Cc1nccn1C)C(=O)c1ccccc1C1CCNC1 (stereo unspecified),0.415%,
CCN1CCN(C(=O)c2cn3cc(-c4ccc(C(F)(F)F)cc4)sc3n2)CC1,4.72%,
COCC(=O)N[C@H]1C[C@H]2C(=O)Nc3ccc(/C=C/c4ccc(OC)cc4)cc3C(=O)N2C1,-2.8%,
CN(Cc1ccsc1)C(=O)C1CCCN(C2CCN(C(=O)C3CC3)CC2)C1 (stereo unspecified),3.93%,
COCCN1C(=O)c2cccn2CC1CNC(=O)CCc1nc(-c2ccccc2)no1 (stereo unspecified),7.27%,
CCc1ccccc1NC(=O)N1CCCC(Cn2c(C)nc3cccnc32)C1 (stereo unspecified),0.623%,
CC(C)c1nc(-c2ccc(OC3CCN(C(=O)CCc4nc5ccccc5[nH]4)C3)cc2)no1 (stereo unspecified),-18.1%,
CCC1Oc2ccc(NC(=O)c3c(F)cccc3F)cc2CN(CCc2ccc(F)cc2)C1=O (stereo unspecified),6.09%,
COc1cccc(CNC(=O)c2cc(-c3ccccc3)nc3c2cnn3C)c1,5.25%,
O=C(CCc1ccccc1)Nc1ccc([C@@H](O)[C@H]2COCC(=O)N2Cc2ccccc2F)cc1,1.47%,
Cc1ccc(NC(=O)CN2CC3CC(C2)[C@H]2CCCC(=O)N2C3)cc1 (stereo partly specified),-2.58%,
COc1nc2nc(CC3CC3)n(C)c2cc1-c1cccc(NC(C)=O)c1,-14.5% [at 87.6 µM],
Cc1noc(C)c1CNC(=O)[C@H]1CN(Cc2ccccc2)C[C@H]1C(=O)O,-8.06%,

SMILES,"activity change, negative = cytotoxicity",Potency
O=C(Nc1ccccc1)N1CCC(C(=O)N2CCCC(c3nc4ccncc4[nH]3)C2)CC1 (stereo unspecified),-0.207%,
CCOc1ccc(N(Cc2ccccc2)C(=O)c2nc(SCC)ncc2Cl)cc1,-2.22%,
Cc1c(C(F)(F)F)nc(-c2ccc(CN3CCNCC3)cc2)[nH]c1=O,-0.179%,
O=C(c1ccon1)N1CC[C@@H]2[C@@H](CCC(=O)N2CC2CCNCC2)C1,0.0233%,
COCC1CN(C2CCC2)CC12CCN(C(=O)c1ccc(C)s1)CC2 (stereo unspecified),11.7%,
CC(C)c1ccc(S(=O)(=O)N2CCc3nn(C)c(=O)n3CC2)cc1,4.59%,
O=C(CCc1ccnc(N2CCCC2)c1)N1CCN(c2ccccc2)CC1,0.0928%,
CCOc1ccc(CC(=O)N2CCC(C3CCN(C(=O)NC)CC3)C2)cc1 (stereo unspecified),6.55% [at 12.5 µM],
CCc1ccc(NC(=O)Cn2ccn3nc4c(c3c2=O)CCCC4)cc1,2.41%,
COc1cccc(CNC(=O)c2cn3cc(-c4ccc(C)cc4)sc3n2)c1,5.4%,
O=C1CC(c2ccccc2)N(Cc2cn[nH]c2-c2ccc(F)cc2)CCCCCN1 (stereo unspecified),-15.3%,
CCCNC(=O)N1CCC2(CC1)CC(C(=O)N1CCOCC1)N(C)C2 (stereo unspecified),-3.1%,
O=C(NC[C@H]1OC[C@@H](NCc2ccccn2)[C@@H]1O)C1CCCC1,-11.2% [at 87.6 µM],
CCCS(=O)(=O)c1ncc(Cl)c(C(=O)Nc2scc(-c3ccccc3)c2C(=O)OCC)n1,-14.4%,
COCCC1(NS(C)(=O)=O)CCN(C(=O)c2ccc(OC)nc2OC)CC1,0.208%,
COC(=O)[C@@H]1Cc2c([nH]c3ccccc23)[C@H]2C[C@@H](NCCN3CCOCC3)C[C@@H](c3ccccc3)N21,-7.47%,
CCOc1ccc(C(=O)N2C[C@@H](CO)[C@H](c3ccncc3)C2)cc1,7.42%,
O=C(c1ccoc1)N1CCC(N2C(=O)[C@H]3CN(Cc4ccccc4)C[C@H]3C2=O)CC1,14.6%,
Cc1cccc(N2Cc3c(NCCCN4CCCCC4)ncnc3N(C)CC2=O)c1,6.15%,
FC(F)(F)c1cccc(C2=NOC3(CCCN(Cc4ccccn4)C3)C2)c1 (stereo unspecified),-9.31%,
COC(=O)[C@@H]1Cc2c([nH]c3ccccc23)[C@H]2C[C@H](NCCNC(C)=O)C[C@@H](c3ccc(C)cc3)N21,-6.82%,
O=C(NCc1ccc(F)cc1)N1CCC2(CC1)CC(OCC1CC1)CCO2 (stereo unspecified),4.57% [at 12.5 µM],
CCCCS(=O)(=O)N1CCCC(Cn2c(C3CC3)nc3cccnc32)C1 (stereo unspecified),-2.74%,
